Shown are actives, neighbours in structure and some others; about 1% of the full set was active somewhere.
SSB-PriA inh – K. pneumoniae PriA-SSBct interaction inhibition. AlphaScreen SSBct-PriA binding, biotinylated peptide. inhibition, % at 33 µM. 430,000 tested, 0.6% active. AID 1272365; in the data active = inhibition mostly above about 37%, no sharp cut-off; inactive = mostly below about 20%;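 also: plate controls were negative control peptide for no effect and reference peptide for full effect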
RN4220 kill – kills Staphylococcus aureus RN4220. S. aureus RN4220 growth, OD600, 16 h. inhibition, % (concentration not given with the values). 330,000 tested, 0.33% active. AID 1259311; in the data active = inhibition above about 85%;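 also: plate controls were untreated cells for no effect and reference antibiotic for full effect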
Sa ugtP lethal – growth inhibition of S. aureus ugtP deletion strain; growth inhibition, % (test concentration not listed); 330,000 tested, 0.54% active; S. aureus RN4220 ugtP deletion, OD600 growth, 16 h; in the data active = growth inhibition above about 68%;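 also: plate controls were untreated wells for no effect and antibiotic for full effect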
* marks the source's active call; other numbers are inactive results.

Screening CCn1cc(NC(=O)NCc2ccco2)c2ccccc21 returned SSB-PriA inh 0.
Screening Cc1c(/C=N/Nc2nc3ccccc3[nH]2)c2ccccc2n1C returned SSB-PriA inh inactive.
CCc1ccc(N=c2c([N+](=O)[O-])nn(-c3ccc4c(c3)OCCO4)n2O)cc1 was read as SSB-PriA inh 58*, RN4220 kill -6 and Sa ugtP lethal 13.
`CCOC(=O)CNC(=O)c1cccnc1` gave SSB-PriA inh 3, RN4220 kill 3 and Sa ugtP lethal 9.
`CCCNc1nc(SC)nc2c1cnn2CCNC(=O)c1c(-c2ccccc2Cl)noc1C` gave SSB-PriA inh 62*.
For O=C(NCCC(O)C1CCOCC1)c1cc(Br)cs1 (stereo not drawn) the results were SSB-PriA inh -14.
Screening CC(C)Sc1ccc(CC(=O)NCCC(O)c2ccsc2)cc1 (stereo not drawn) returned SSB-PriA inh -7.
For CCOc1ccc(-c2cn3c(CC(=O)NCc4ccc5c(c4)OCO5)csc3n2)cc1 the results were SSB-PriA inh -4.
For Cc1ccc(NC(=O)C(=O)NCCCN2CCCC2=O)cc1Cl the results were SSB-PriA inh 7.
Cc1cc(O)c2c(c1O)C(=O)[C@]13C(=C2O)C(=O)[C@@H]2[C@@H](O)[C@H]1[C@@H]1[C@H](O)[C@H]3C(=O)C3=C(O)c4c(O)cc(C)c(O)c4C(=O)[C@]312 was read as SSB-PriA inh 1, RN4220 kill 99* and Sa ugtP lethal 99*.
CN1CCCc2cc(CCNC(=O)COc3ccccc3)ccc21 was read as SSB-PriA inh 70.
Screening O=[N+]([O-])c1cccnc1Sc1ccc(Br)cc1 returned SSB-PriA inh 48*, RN4220 kill 1 and Sa ugtP lethal 14.
Screening CSCC(C)(O)CNC(=O)Cc1ccc(F)cc1 (stereo not drawn) returned SSB-PriA inh -11.
Screening COC(=O)C1N2C(=O)C(NC(=O)COc3ccccc3)C2SC1(C)C (stereo not drawn) returned RN4220 kill 101* and Sa ugtP lethal 101*.
Screening Oc1ccc(Cc2ccccc2)c2cccnc12 returned SSB-PriA inh 9, RN4220 kill 7 and Sa ugtP lethal -3.
`COCCn1cc(NC(=O)Nc2cccc(C)c2C)c2ccccc21` gave SSB-PriA inh 7.
`COC(=O)c1ccc(CSc2ccc(NC(=O)C3CC3)nn2)o1` gave SSB-PriA inh -3.
For COCCNc1nc2c(S(=O)(=O)c3ccc(C)cc3)nnn2c2ccsc12 the results were SSB-PriA inh -1.
For COc1ccc2c(C)ccnc2c1 the results were SSB-PriA inh -1.
For COCCN1CCCc2ccc(NS(=O)(=O)c3ccc(OCC(C)C)cc3)cc21 the results were SSB-PriA inh 39*.
Screening Oc1cc(F)cc2cccnc12 returned SSB-PriA inh 51.
Screening COc1cc(C=CC(=O)c2ccc([N+](=O)[O-])o2)ccc1O returned RN4220 kill 68 and Sa ugtP lethal 99*.
Screening Cc1noc(-c2ccc3nccnc3c2)n1 returned SSB-PriA inh 41*.
`CC(=O)c1sc2nc(-c3cccs3)ccc2c1N` gave SSB-PriA inh -9, RN4220 kill -1 and Sa ugtP lethal -16.
For CCOC(=O)N1CCN(c2cc(=O)n(-c3ccc(Cl)cc3)c(=O)[nH]2)CC1 the results were SSB-PriA inh -9.
For O=C(NCCn1ccnc1-c1ncccn1)C1c2ccccc2Oc2ccccc21 the results were SSB-PriA inh 53*.
`O=S(=O)(Nc1cccc(-c2ccc(N3CCCC3)nn2)c1)c1cccnc1` gave SSB-PriA inh -5.
O=C(CSc1nnc(-c2ccccn2)n1Cc1ccco1)Nc1ccccc1F was read as SSB-PriA inh 38.
`O=[N+]([O-])c1cc([N+](=O)[O-])c2ncccc2c1` gave SSB-PriA inh 63*.
For COc1ccc(NC(=O)Cc2ccc(Cl)c(Cl)c2)cn1 the results were SSB-PriA inh -2, RN4220 kill 5 and Sa ugtP lethal -1.
For CCC(=O)NCc1ccc(C(=O)c2cccs2)s1 the results were SSB-PriA inh -13.
Screening O=C(O)CCC(=O)Nc1ccc(NC(=S)NC(=O)c2cccc([N+](=O)[O-])c2)cc1 returned SSB-PriA inh 9.
For CC[C@@H](C)[C@@H]1CN([C@@H](C)CN2CCC[C@H]2CN2C(N)=NC[C@@H]2Cc2ccccc2)C(=N)N1CCc1ccc(Cl)c(Cl)c1 the results were SSB-PriA inh -3.
`COc1ccc(C2c3sc(=S)[nH]c3SC3C4CC(C5C(=O)N(CC(=O)O)C(=O)C45)C23)cc1` (stereo not drawn) gave SSB-PriA inh 0.
